Screening data from PubChem BioAssay.
TRPV1 ag – agonists of human vanilloid receptor 1 (TRPV1). 320,000 compounds, 0.19% hits. TRPV1-expressing cells, Fluo-8 calcium influx, agonist mode. Q8NER1. activation, % at 8.33 µM; in the data active means activation above about 80%; inconclusive means between about 30% and that limit; further: 0% is about no effect
Target sequence (Q8NER1 whole entry, looked up): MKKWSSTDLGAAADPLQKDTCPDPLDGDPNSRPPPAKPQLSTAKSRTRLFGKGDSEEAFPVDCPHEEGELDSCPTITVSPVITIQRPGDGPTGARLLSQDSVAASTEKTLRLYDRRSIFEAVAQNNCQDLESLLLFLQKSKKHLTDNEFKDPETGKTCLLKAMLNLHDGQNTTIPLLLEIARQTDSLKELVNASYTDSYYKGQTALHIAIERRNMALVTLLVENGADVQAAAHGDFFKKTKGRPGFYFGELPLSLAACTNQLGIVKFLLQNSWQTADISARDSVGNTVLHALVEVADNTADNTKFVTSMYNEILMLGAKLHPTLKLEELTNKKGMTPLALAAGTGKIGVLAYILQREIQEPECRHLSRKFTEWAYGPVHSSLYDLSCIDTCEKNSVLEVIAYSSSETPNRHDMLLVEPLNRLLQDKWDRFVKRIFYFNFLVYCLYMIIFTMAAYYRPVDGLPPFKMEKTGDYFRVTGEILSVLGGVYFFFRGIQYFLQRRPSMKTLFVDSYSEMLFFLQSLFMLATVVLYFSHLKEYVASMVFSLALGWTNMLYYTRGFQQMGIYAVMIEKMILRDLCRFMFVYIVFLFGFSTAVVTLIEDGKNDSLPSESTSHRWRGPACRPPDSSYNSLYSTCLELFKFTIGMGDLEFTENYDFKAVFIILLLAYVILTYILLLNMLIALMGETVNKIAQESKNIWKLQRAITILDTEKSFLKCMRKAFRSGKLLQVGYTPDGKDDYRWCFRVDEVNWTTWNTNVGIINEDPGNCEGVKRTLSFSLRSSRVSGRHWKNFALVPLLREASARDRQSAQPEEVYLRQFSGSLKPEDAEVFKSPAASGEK
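TRPV1-expressing cells were cultured overnight at 35.5C and loaded with Fluo-8 calcium dye for 40 to 90 min at room temperature. After a 10 s baseline, compound was added and calcium influx was read kinetically for 3 min (ex 480/em 520 nm).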
FUS yeast rescue – suppressors of FUS proteinopathy in yeast | S. cerevisiae FUS-expressing, growth rescue, OD600, 24 h | Potency, µM (titrated, usually from 76.6 µM), hits mostly activators | 390,000 compounds, 0.24% hits;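 further: potency means the concentration at half of the fitted maximal effect; plate controls were DMSO vehicle for no effect and reference control for full effect; nearly all actives have a fitted effect of over 55% in size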
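Absorbance at 600 nm, taken 24hr after compound addition, measured rescue of FUS-yeast growth at 30C. Induction used 2% galactose with seeding at OD 0.005. Controls: CP55940 from 92uM final, DMSO only.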
TRPV1 PAM – human TRPV1 potentiation. potentiation, % at 8.33 µM. Q8NER1. TRPV1-expressing cells, Fluo-8 calcium influx, capsaicin EC20 potentiation. 320,000 compounds, 0.02% hits; in the data active means potentiation above about 80%; inconclusive means between about 30% and that limit; further: 0% is about no effect
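Cells expressing TRPV1 were dye-loaded with Fluo-8 and read kinetically: 10 s baseline, 3 min after compound (agonist portion), then 2 min after EC20 capsaicin (allosteric enhancer portion). Calcium-bound dye fluorescence at 480/520 nm.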
Giardia kill – kills Giardia lamblia; 340,000 compounds, 0.15% hits; Giardia lamblia trophozoite viability; activity change, % at 7.66 µM, hits read low; in the data active means activity change below about -80%; inconclusive means between about -30% and that limit;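 further: parasites exposed to compound for two days anaerobically before the ATP read; on the % scale 0 is the no-effect control and ±100 the full control effect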
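Each well holds 100 Giardia trophozoites and compound. After two days (48 hrs) at 37 deg C in anaerobic conditions, ATP is quantified by luminescence.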
ELG1 repair inh – ELG1-dependent DNA repair inhibition; HEK293T ELG1-luciferase reporter, luminescence, 16 h; DNA damage induced by 5-fluorouridine; Potency, µM (doses to about 46.1 µM), without a hit: at the top dose activity change, negative = inhibition, most hits filed as inhibitors; 330,000 compounds, 2.3% hits; AID 504467; further: potency means the concentration at half of the fitted maximal effect; on the % scale 0 is the no-effect control and ±100 the full control effect; nearly all actives have a fitted effect of over 55% in size
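Step one: seed 2,000 cells per well. Step two: pin-transfer compound or DMSO alongside 5-fluorouridine. Step three: incubate 16 hr, 37 °C, 5% CO2. Step four: add ONE-Glo, wait 30 min, read luminescence.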
Starred values were filed as active, the others as inactive; i = inactive; ? = inconclusive; · = not tested or not shown. Sampled rows, rich in hits. Any-hit rate of the full collection: about 2.3%. Unless noted, the call rests on the fitted dose curve; in most records, active means well fitted curve in the direction sought with a large enough effect; inconclusive means small, poorly fitted or top-dose-only effect, or another doubt; inactive means no such curve, though single readings can be large; an effect the other way counts as inactive or inconclusive.

SMILES | TRPV1 ag | FUS yeast rescue | TRPV1 PAM | Giardia kill | ELG1 repair inh
CCn1cc(C(=O)NCC(OC)OC)c(=O)c2cc(S(=O)(=O)N(C)C3CCCCC3)ccc21 | 13 | ? | -10 | -5 | 9.2µM*
Cc1ccc(N(Cc2cc3ccccc3[nH]c2=O)C(=O)c2cccc(Cl)c2)cc1 | · | i | · | · | ·
CN(C1CCCCC1)S(=O)(=O)c1ccc(C(=O)N2CCN(c3nc4ccccc4s3)CC2)cc1 | -1 | · | -3 | 4 | 9.2µM*
Cc1ccc(-n2cc(CN3CCC(O)(c4ccccn4)CC3)c(-c3ccc(F)cc3)n2)cc1 | -3 | i | -13 | -11 | 18µM*
Cc1ccccc1-n1c(SCC(=O)NC2CC2)nc2ccccc2c1=O | · | i | · | · | ·
CCOc1ccc(-c2nc(CSCC(=O)N3CCN(c4ccc(F)cc4)CC3)c(C)o2)cc1 | · | i | · | · | ·
COc1ccc(CNC(=O)c2ccc3c(c2)CCN3S(=O)(=O)c2ccccc2)cc1 | · | i | · | · | ·
O=C(/C=C/c1ccc2ccccc2n1)N1CCN(S(=O)(=O)c2ccccc2F)CC1 | 8 | ? | -14 | 13 | 16µM*
Cc1ccc(C)c(Cn2c3ccccc3c3cnn(CC(=O)NCC(C)c4ccccc4)c(=O)c32)c1 (configuration not stated) | · | i | · | · | ·
Cc1cccc(-n2nc([N+](=O)[O-])c(=NC3CCN(Cc4ccccc4)CC3)n2O)c1 | 1 | i | -2 | -84* | -10%
Cc1ccc2nc(-c3ccc(NC(=O)COc4ccc(Br)cc4Br)cc3)sc2c1 | · | i | · | · | ·
COC(=O)[C@]12C[C@H](CC(=O)NCCc3ccccc3OC)C(=O)N(CCC3=CCCCC3)C1=C[C@H](C1CCCC1)O[C@@H]2C | · | i | · | · | ·
Cc1ccccc1Cn1ccc(NC(=O)c2cnn3c(C(F)(F)F)cc(-c4ccco4)nc23)n1 | -6 | i | -23 | 13 | 7.9µM*
CCOC(=O)c1[nH]c2ccc(OC)cc2c1NC(=S)N1CCN(C(=O)OCC)CC1 | -2 | i | -5 | 2 | -18%
O=C1C/C(=C\c2c(F)cccc2Cl)N2CCC1CC2 | 15 | i | 13 | -4 | 10%
COc1ccc(N2CCN(S(=O)(=O)c3ccc(C4CCCCC4)cc3)CC2)cc1 | · | i | · | · | ·
Cc1ccc(Cn2c(=N)c(C(=O)NCC3CCCO3)cc3c(=O)n4ccccc4nc32)cc1 (configuration not stated) | ? | i | -3 | 1 | -5%
O=C(NCc1ccncc1)C(=O)NCC(c1ccco1)N1CCN(c2ccccc2)CC1 (configuration not stated) | 13 | i | -8 | 1 | 21µM*
Cc1cc(C(=O)CSc2nnc(Nc3ccccc3F)s2)c(C)n1CC1CCCO1 (configuration not stated) | 3 | ? | 18 | -3 | ?
CCCCN(CCCC)CCNC(=O)Cn1nc(CC)n2c(cc3sc(C)cc32)c1=O | · | i | · | · | ·
CCN(CC)S(=O)(=O)c1ccc2c(c1)N(CC(=O)NCc1ccc(F)cc1)C(=O)CO2 | · | i | · | · | ·
CC(=O)Nc1ccc(NC(=O)c2c(C)nn(Cc3ccccc3Cl)c2C)cc1 | 0 | i | 20 | 9 | 15%
c1cc(Nc2ncnc3sccc23)cc(-c2nnc3n2CCCCC3)c1 | -6 | ? | 6 | 8 | 23µM*
Cc1c2cc(O)c(=O)cc-2oc2cc(O)c(O)cc12 | 0 | ? | -3 | 3 | -3%
CCOc1ccc(NC(=O)CN(C)C(=O)c2ccncc2)cc1OCC | 0 | i | ? | -14 | -1%
SMILES | TRPV1 ag | FUS yeast rescue | TRPV1 PAM | Giardia kill | ELG1 repair inh
Cc1nc2nc(C(F)(F)F)[nH]n2c(=O)c1Cc1ccccc1 | · | i | · | · | ·
c1ccc(COc2ccc(-c3sc(Nc4ccccc4)n[n+]3-c3ccccc3)cc2)cc1 | 4 | · | -2 | · | ?
O=C(NNc1c([N+](=O)[O-])cc(C(F)(F)F)cc1[N+](=O)[O-])c1ccco1 | -2 | i | -1 | -25 | 18µM*
O=c1oc2ccc3ccccc3c2cc1-c1nnc(-c2ccccc2)o1 | 12 | i | -6 | 9 | ?
Cc1sc(-n2c(C)cc(/C=C3\SC(=S)NC3=O)c2C)c(C#N)c1C | 7 | 16µM* | 8 | -2 | 28%
Fc1ccc(-n2cc(-c3ccccc3)[n+]3c2SCC3)cc1 | -3 | i | 3 | -25 | -23%
O=C1/C(=C/c2cccc([N+](=O)[O-])c2)CCc2ccccc21 | 5 | · | 20 | 3 | -17%
O=C(CN(c1ccc2c(c1)OCCO2)S(=O)(=O)c1ccccc1)NCc1ccc(Cl)cc1 | 2 | · | 6 | 41 | 26µM*
CCC(Cn1nnc2ccccc2c1=O)NC(=O)Nc1ccccc1Cl (configuration not stated) | · | i | · | · | ·
Cc1ccc(NC(=O)CCS(=O)(=O)c2cc(Br)cc3c2N(C(=O)C2CC2)CC3)cc1 | · | i | · | · | ·
Cc1ccc(N2CC(=O)Nc3c(sc4nc(C)cc(C)c34)C2=O)cc1 | 2 | i | 10 | -8 | 23µM*
Cc1ccc(S(=O)(=O)Cc2cc(F)c([N+](=O)[O-])cc2[N+](=O)[O-])cc1 | 1 | i | -5 | ? | 16µM*
COc1ccc(NC(=O)Cn2cnc3c(oc4ccccc43)c2=O)cc1OC | · | i | · | · | ·
CCOc1ccccc1NCc1nnc2n1CCCCC2 | · | i | · | · | ·
Cc1cc(C(=O)Nc2ccc(Nc3ccccc3)cc2)ccc1[N+](=O)[O-] | ? | i | 0 | -10 | ?
Cc1cc(C)nc(NC(=NCCc2c[nH]c3ccccc23)NC(=O)Nc2ccccc2)n1 | 0 | ? | 10 | 5 | 15µM*
COc1ccc(C2(O)CC3CCC(C2)N3c2cc(C)nc(-c3ccccc3)n2)cc1 (configuration not stated) | 25 | i | -4 | -17 | 18µM*
CC(C)c1ccc(-n2cccc2/C=C2/C(=N)N3C=CSC3=NC2=O)cc1 | 4 | i | 12 | 19 | 16µM*
C#CCOc1nc2c(c(=O)n(C)c(=O)n2C)n1Cc1ccccc1 | -2 | i | 13 | 0 | 18µM*
CCc1ccc2oc(-c3cc(NC(=O)C(C)C)cc(C)c3O)nc2c1 | · | i | · | · | ·
CC(NCc1ccc2c(c1)n(C)c(=O)n2C)c1ccccc1 (configuration not stated) | · | i | · | · | ·
Cc1cc(C(C)(C)C)cc(C)c1Cn1c2[n+](c3ccc(C(F)(F)F)cc31)CCCCC2 | 24 | i | -13 | 10 | 15µM*
CNC(=O)/C(C#N)=C/c1c(N(Cc2ccccc2)Cc2ccccc2)nc2ccccn2c1=O | 25 | · | -14 | -3 | 18µM*
CCN(c1ccccc1)S(=O)(=O)c1ccc(Cl)c(NC(=O)Nc2ccc(Cl)cc2C#N)c1 | 2 | ? | -1 | 9 | -25%
CCN1CCN(c2c(/C=C3\SC(=S)N(Cc4ccco4)C3=O)c(C)c(C#N)c(=O)n2C)CC1 | -4 | 22µM* | ? | -10 | 9%
COc1ccc2c(c1)CC/C(=C/c1cc(OC)c(OC)c(OC)c1)C2=O | 20 | i | -14 | -29 | 18µM*
